Assay outcomes from PubChem BioAssay.
ATXN2 expr inh: Primary qHTS for Inhibitors of ATXN expression; AID 1745845, 2022; Potency, µM (top dose mostly 57 µM), most hits filed as inhibitors; hit rate 0.72% among 360,000; HEK-293 ATXN2-luciferase reporter, luminescence, 24 h; note: nearly all actives have a fitted effect of over 55% in size
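ATXN2-luciferase reporter cells (luciferase flanked by upstream and downstream ATXN2 gene portions) were treated 24 h at 37 °C with compounds at up to 57 uM. SteadyGlo luminescence gave expression; GF-AFC fluorescence gave viability.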
Gal4-VP16 FLuc: VP16 counterscreen qHTS for inhibitors of ROR gamma transcriptional activity | Drosophila S2 Gal4-VP16 UAS-luciferase, luminescence, 20 h | Potency, µM (titrated, usually from 53.6 µM), most hits filed as inhibitors | hit rate 3.5% among 310,000;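 note: Gal4-VP16 expression switched on by copper sulfate through the metallothionein promoter; nearly all actives have a fitted effect of over 50% in size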
HepG2 tox: qHTS for Inhibitors of TGF-b: Cytotox Counterscreen; Potency, µM (titrated, usually from 46.1 µM), most hits filed as cytotoxic; hit rate 0.76% among 410,000; HepG2 CAGA-GFP viability, ATP luminescence, 18 h
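HepG2 CAGA-GFP cells (1000/well, DMEM with 1% FBS) received compound, then TGF-beta at 500 pg/mL final, and were incubated 18 hours at 37 degrees C. Viability was read by CellTiter-Glo luminescence. Media-only wells were set as complete cell-killing and DMSO as no toxicity.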
RORgamma inh: qHTS for inhibitors of ROR gamma transcriptional activity | Drosophila S2 Gal4-RORgamma UAS-luciferase reporter, 20 h | hit rate 5.4% among 310,000 | Potency, µM (titrated, usually from 53.6 µM), usual class: inhibitors | Nuclear receptor ROR-gamma (Mus musculus), P51450 | AID 2551, 2010; note: nearly all actives have a fitted effect of over 60% in size
Target sequence (P51450 whole entry, looked up, the tested form may be a part): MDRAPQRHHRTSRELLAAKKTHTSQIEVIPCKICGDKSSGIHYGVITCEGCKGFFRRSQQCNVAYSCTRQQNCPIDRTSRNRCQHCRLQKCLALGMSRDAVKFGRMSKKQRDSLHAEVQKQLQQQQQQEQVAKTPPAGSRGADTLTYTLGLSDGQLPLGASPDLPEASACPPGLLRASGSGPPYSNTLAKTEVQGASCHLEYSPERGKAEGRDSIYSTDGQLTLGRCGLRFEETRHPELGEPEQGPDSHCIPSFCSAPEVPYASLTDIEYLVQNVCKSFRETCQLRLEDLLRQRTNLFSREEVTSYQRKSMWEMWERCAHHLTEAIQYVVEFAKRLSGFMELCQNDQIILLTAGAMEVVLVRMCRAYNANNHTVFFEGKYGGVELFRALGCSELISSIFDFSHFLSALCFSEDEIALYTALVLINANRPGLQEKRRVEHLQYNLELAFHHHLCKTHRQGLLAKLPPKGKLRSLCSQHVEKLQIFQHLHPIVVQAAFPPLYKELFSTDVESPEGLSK
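A Gal4/UAS one-hybrid system in insect cells: metallothionein-promoter Gal4–ROR gamma fusion plus Photinus luciferase reporter. Copper sulfate 700 uM final, 20 hr ambient incubation, luminescent detection after 10 min with reagent.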
TGFb inhibitor: qHTS for Inhibitors of TGF-b; HepG2 CAGA-GFP TGF-b/SMAD3 reporter, GFP fluorescence, 18 h; TGF-beta stimulated, 500 pg/mL final; AID 588855, 2011; hit rate 1.2% among 410,000; Potency, µM (highest dose often 46.1 µM), actives largely listed as inhibitors; note: nearly all actives have a fitted effect of over 65% in size
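Read-out: total well GFP (ex488/em500-530) summed from mean per-cell fluorescence. Cells: HEPG2 CAGA-GFP, 1% FBS DMEM, 18 h at 37 degrees C with 500 pg/mL final TGF-beta. Unstimulated wells served as the full-inhibition control; stimulated DMSO wells = 0%.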
S2 tox: Viability Counterscreen for Primary qHTS for Inhibitors of ATXN expression; S2 cells (HEK-293 line with an ATXN2-luciferase reporter) viability, CellTiter-Fluor protease fluorescence, 24 h; Potency, µM (top dose mostly 56.7 µM), most hits filed as cytotoxic; hit rate 0.49% among 400,000; AID 651635, 2014; note: nearly all actives have a fitted effect of over 40% in size
Each line names hits and unclear results; the compound was inactive in the other large screens. Rows were chosen to be rich in hits. Some 6.3% of all compounds tested hit in one or more screens of this group. Calls come from the whole dose curve; as a rule, active = well fitted curve in the direction sought with a large enough effect; inconclusive = small, poorly fitted or top-dose-only effect, or another doubt; inactive = no such curve, though single readings can be large; an effect the other way counts as inactive or inconclusive.

O=C(NC(=S)Nc1ccccc1Cl)c1cncc(Br)c1	Gal4-VP16 FLuc 4.5µM, RORgamma inh 2.5µM, TGFb inhibitor inconclusive
C/C(=N\NC(=O)c1ccc(NS(=O)(=O)c2cccs2)cc1)c1cccs1	RORgamma inh inconclusive
O=C(/C=C/c1cccc(F)c1)Nc1cc(S(=O)(=O)N2CCOCC2)ccc1Cl	none (no result: Gal4-VP16 FLuc, RORgamma inh)
Nc1ccc(C(=O)NC2CCSc3ccccc32)cc1[N+](=O)[O-] (stereo not drawn)	Gal4-VP16 FLuc 7.94µM, RORgamma inh inconclusive
COc1ccc(/C=N/OC/C(O)=C(\C#N)c2nc3ccccc3[nH]2)cc1	Gal4-VP16 FLuc inconclusive, RORgamma inh 11µM
COC(=O)c1nc2n(n1)C(c1cc(OC)ccc1OC)C(C(=O)Nc1ccc(C)cc1C)=C(C)N2 (stereo not drawn)	none (no result: Gal4-VP16 FLuc, RORgamma inh)
Cc1ccc(Cc2c(C3CCCCC3)nc3c4ccccc4ccn23)cc1	none (no result: Gal4-VP16 FLuc, RORgamma inh)
c1ccc(Oc2ccccc2-c2cc(NCCc3cccnc3)n3nccc3n2)cc1	none (no result: Gal4-VP16 FLuc, RORgamma inh)
Cc1ccc2nc(SC(C(=O)Nc3ccc(F)cc3)c3ccccc3)[nH]c2c1 (stereo not drawn)	Gal4-VP16 FLuc inconclusive, RORgamma inh 12.6µM, TGFb inhibitor inconclusive
CCOC(=O)Cc1cc(=O)n2[nH]c(C)c(-c3ccc(OC)cc3)c2n1	none (no result: Gal4-VP16 FLuc)
O=C(N/N=C/c1ccc(O)cc1)c1[nH]c2ccc(Br)cc2c1-c1ccccc1	Gal4-VP16 FLuc inconclusive, TGFb inhibitor 11.2µM
CC1CCC2C(C)C3C(CC4[C@@H]5CC=C6C[C@@H](O)CC[C@]6(C)C5CC[C@]34C)N2C1 (stereo partly drawn)	none (no result: ATXN2 expr inh, HepG2 tox, TGFb inhibitor, S2 tox)
CCc1ccc(/C=N\NC(=O)c2ccc(Br)o2)s1	Gal4-VP16 FLuc 5µM, RORgamma inh 1.6µM
Cc1nn(-c2ccccc2)c(N2CCCC2)c1/C=N/NC(=S)Nc1ccccc1C(F)(F)F	Gal4-VP16 FLuc 1µM, RORgamma inh 1.4µM
CN(C)c1ccc(/C=N\NC(=O)c2cccc3cc[nH]c23)cc1	Gal4-VP16 FLuc inconclusive, RORgamma inh 7.94µM (no result: ATXN2 expr inh)
COc1cccc(CC2(CO)CCCN(Cc3cc4ccccc4[nH]3)C2)c1 (stereo not drawn)	TGFb inhibitor 11µM
CC(=O)c1ccc(NC(=S)Nc2cccc3ccccc23)cc1	Gal4-VP16 FLuc inconclusive, RORgamma inh 14µM
CCC[C@H]1C[C@H](C(=O)NC(C(C)Cl)C2O[C@@H](SC)C(OP(=O)(O)O)[C@@H](O)[C@@H]2O)N(C)C1 (stereo partly drawn)	none (no result: ATXN2 expr inh, HepG2 tox, TGFb inhibitor, S2 tox)
CCc1ccc(NC(=S)N2CCCC(C(F)(F)F)C2)cc1 (stereo not drawn)	Gal4-VP16 FLuc inconclusive, RORgamma inh 12.6µM
CC(=O)[C@@]1(O)CC[C@H]2[C@@H]3C=C(Cl)C4=CC(=O)CC[C@]4(C)[C@H]3CC[C@@]21C	none (no result: ATXN2 expr inh, Gal4-VP16 FLuc, HepG2 tox, RORgamma inh, TGFb inhibitor)
CN1C/C(=C\c2ccc(N3CCOCC3)cc2)C(=O)/C(=C/c2ccc(N3CCOCC3)cc2)C1	ATXN2 expr inh inconclusive, RORgamma inh inconclusive, S2 tox inconclusive
COCCNc1nc2cc(-c3cccc(C(F)(F)F)c3)sc2c(=O)n1C	none (no result: Gal4-VP16 FLuc, RORgamma inh)
CCOc1ccc(NC(=S)NNC(=O)CC(C)O)cc1 (stereo not drawn)	none
Cc1ccccc1Nc1nc(-c2cccnc2)nc2ccccc12	RORgamma inh inconclusive
COc1cc(C(=O)Nc2cccc3ncccc23)cc(OC)c1OC	RORgamma inh 35.5µM
C/C(=N\NC(=O)c1cc2ccccc2cc1O)c1cc2ccccc2o1	ATXN2 expr inh inconclusive, Gal4-VP16 FLuc inconclusive, RORgamma inh 10µM, TGFb inhibitor inconclusive
CCCn1c(C2CCCN2c2nc(-c3ccc(C)cc3)cs2)nc2ccccc21 (stereo not drawn)	Gal4-VP16 FLuc inconclusive, RORgamma inh 3.55µM, S2 tox inconclusive
CCS(=O)(=O)c1ncc(Cl)c(C(=O)NCc2ccccc2)n1	none (no result: ATXN2 expr inh, Gal4-VP16 FLuc, RORgamma inh, TGFb inhibitor, S2 tox)
CC1=C(SCc2ccccc2)C(=O)c2ccccc2C1=O	ATXN2 expr inh inconclusive, HepG2 tox 12.6µM, TGFb inhibitor 7.94µM, S2 tox inconclusive (no result: Gal4-VP16 FLuc, RORgamma inh)
O=C(NCCc1ccccc1)c1ccc(Cn2c(SCc3cccc(F)c3)nc3cccnc32)cc1	TGFb inhibitor inconclusive (no result: ATXN2 expr inh, Gal4-VP16 FLuc, RORgamma inh, S2 tox)
Cc1ccccc1Nc1c(-c2cccc(O)c2)nc2ccc(Br)cn12	ATXN2 expr inh inconclusive, TGFb inhibitor inconclusive, S2 tox inconclusive (no result: Gal4-VP16 FLuc, RORgamma inh)
COc1ccc(CNC(=S)N/N=C(/C)c2ccccc2)cc1	Gal4-VP16 FLuc inconclusive, RORgamma inh 8.9µM
CC(C)(O)CC[C@@H](O)[C@](C)(O)[C@H]1CC[C@@]2(O)C3=CC(=O)[C@@H]4C[C@@H](O)[C@@H](O)C[C@]4(C)[C@@H]3CC[C@]12C	none (no result: Gal4-VP16 FLuc, HepG2 tox, RORgamma inh, TGFb inhibitor, S2 tox)
COc1ccc(Br)cc1C(=O)Nc1cccc2ncccc12	none (no result: ATXN2 expr inh)
COc1ccccc1-c1nnc(SCC(=O)NCc2c(C)c(Cl)cc(C(C)C)c2O)o1	ATXN2 expr inh inconclusive, TGFb inhibitor 18µM, S2 tox inconclusive
Fc1cccc(NC(=S)Nc2cccc3ccccc23)c1	none
C[Si](C)(C)C#Cc1ccccc1NC(=S)Nc1ccccc1	Gal4-VP16 FLuc inconclusive, RORgamma inh 14.1µM (no result: ATXN2 expr inh, HepG2 tox, TGFb inhibitor, S2 tox)
COc1ccccc1NS(=O)(=O)c1ccc(Br)s1	none
Oc1ccc2ccccc2c1C=NCc1cn2ccsc2n1	Gal4-VP16 FLuc 13µM, RORgamma inh inconclusive
O=C(NCc1ccccc1)c1c(Cl)nc(Cl)c(Cl)c1Cl	none (no result: S2 tox)
Cc1ccc(OCCN2CCN(c3ncnc4sc(C)c(C)c34)CC2)cc1	Gal4-VP16 FLuc 3.5µM, RORgamma inh 8.9µM
CC(C)(C)Sc1ccc2nc3c(n2c1)CCCC3	Gal4-VP16 FLuc 11.2µM, RORgamma inh 3.98µM
